# From PubChem BioAssay (Tox21)
# Where “and” joins values, the source holds several entries; their conditions need not be identical. Equal entries are not always repeated. Records with an inconclusive call do not appear. Entries that show only a call come without a potency. Calls of active or inactive are those of the source. Unless noted, calls follow the shape of the dose curve; as a rule, active = well fitted curve in the direction sought with a large enough effect in the repeat runs; inconclusive = weak or mixed curves; inactive = no such curve, though single readings can be large; an effect the other way counts as inactive or inconclusive.
# How the values were obtained:
# [1] = A CellTox Green Cytotoxicity Assay to monitor cytotoxicity in HEK293 cells - 32 hour (AID 1224881); also: nearly all actives have a fitted effect of over 40% in size; also: potency is read from the fitted curve at half-maximal effect
# Summary of the method: (§1)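 Nonlytic real-time cytotoxicity: HEK293 + CellTox Green reagent plated, 5 h preincubation, pintool compound addition (23 nL in DMSO), 37 C for 40 h, fluorescence measured at successive time points.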
# [2] = A CellTox Green Cytotoxicity Assay to monitor cytotoxicity in HepG2 cells - 0 hour (AID 1224882); also: nearly all actives have a fitted effect of over 35% in size
# Summary of the method: (§2)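 Read-out is fluorescence of a cyanine dye excluded from live cells that stains DNA of dead HepG2 cells, with signal proportional to cytotoxicity. Plates were read at 0, 8, 16, 24, 32 and 40 h after compound addition.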
# [3] = A CellTox Green Cytotoxicity Assay to monitor cytotoxicity in HEK293 cells - 8 hour (AID 1224884); also: nearly all actives have a fitted effect of over 35% in size; also: potency is read from the fitted curve at half-maximal effect
# Summary of the method: as §1
# [4] = qHTS RealTime-Glo MT Cell Viability Assay in HepG2 cells - 16 hour (AID 1224885); also: nearly all actives have a fitted effect of over 50% in size; also: potency is read from the fitted curve at half-maximal effect
# Summary of the method: (§3)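 Cell number in HepG2 cultures estimated from NanoLuc luminescence generated by metabolic reduction of a prosubstrate by living cells. The homogeneous, nonlytic format allowed repeated reads at 0, 8, 16, 24, 32 and 40 h of compound exposure.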
# [5] = qHTS RealTime-Glo MT Cell Viability Assay in HEK293 cells - 24 hour (AID 1224886); also: nearly all actives have a fitted effect of over 50% in size; also: potency is read from the fitted curve at half-maximal effect
# Summary of the method: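 Homogeneous bioluminescent viability format in HEK293 cells (600 cells/well). Following 5 h at 37 C/5% CO2, 23 nL compound was pintooled; the signal was measured repeatedly during 40 h incubation.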
# [6] = qHTS RealTime-Glo MT Cell Viability Assay in HEK293 cells - 8 hour (AID 1224887); also: nearly all actives have a fitted effect of over 50% in size; also: potency is read from the fitted curve at half-maximal effect
# Summary of the method: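 Cells were seeded together with NanoLuc luciferase and a prosubstrate that viable cells reduce to a luciferase substrate. After a 5 h incubation at 37 C/5% CO2, compounds were added and luminescence was measured repeatedly during 40 h of treatment.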
# [7] = A CellTox Green Cytotoxicity Assay to monitor cytotoxicity in HEK293 cells - 16 hour (AID 1224888); also: nearly all actives have a fitted effect of over 35% in size; also: potency is read from the fitted curve at half-maximal effect
# Summary of the method: as §1
# [8] = qHTS RealTime-Glo MT Cell Viability Assay in HepG2 cells - 0 hour (AID 1224889); also: nearly all actives have a fitted effect of over 50% in size; also: potency is read from the fitted curve at half-maximal effect
# Summary of the method: as §3
# [9] = qHTS assay to identify small molecule antagonists of the estrogen receptor alpha (ER-alpha) signaling pathway using the BG1 cell line in the presence of 0.1 nM 17-beta-estradiol - cell viability counter screen (AID 1259241); also: nearly all actives have a fitted effect of over 40% in size; also: potency is read from the fitted curve at half-maximal effect
# Summary of the method: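 VM7Luc4E2 cells (endogenous ER-alpha, 4×ERE-luciferase), hormone-starved 5 days in charcoal-stripped FBS, were treated with compounds plus 0.1 nM 17beta-estradiol for 22 hr at 37C; viability read in same wells as CellTiter-Fluor live-cell protease fluorescence.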
# [10] = qHTS assay to identify small molecule antagonists of the androgen receptor (AR) signaling pathway using the MDA cell line in the presence of 0.5 nM R1881 - cell viability counter screen (AID 1259242); also: nearly all actives have a fitted effect of over 45% in size; also: potency is read from the fitted curve at half-maximal effect
# Summary of the method: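 Counter screen for cytotoxicity run in the same wells as the AR antagonist reporter screen: MDA-kb2 cells were treated 16 hr with test compounds and 0.5 nM R1881, then live-cell protease activity was measured by fluorescence.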
# [11] = biological target: Estrogen receptor (Homo sapiens) (UniProt P03372); assay: qHTS assay to identify small molecule antagonists of the estrogen receptor alpha (ER-alpha) signaling pathway using the BG1 cell line in the presence of 0.1 nM 17-beta-estradiol (AID 1259244); also: nearly all actives have a fitted effect of over 50% in size; also: potency is read from the fitted curve at half-maximal effect
# Summary of the method: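 Cells: VM7Luc4E2, endogenous ER-alpha, 4x ERE-luc stable. Pre-culture 5 d, phenol red-free, charcoal-stripped FBS. Plated 24 h, compound + E2 0.1 nM final, 22 h 37C/5% CO2. Readout ONE-Glo luminescence.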
# [12] = qHTS assay to identify small molecule HDAC inhibitors (AID 1259364); also: nearly all actives have a fitted effect of over 45% in size; also: potency is read from the fitted curve at half-maximal effect
# Summary of the method: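 Luminescence from a cell-permeant luminogenic class I/II HDAC substrate reports endogenous deacetylase activity in intact HCT-116 cells treated with compounds for 2 h.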
# [13] = qHTS assay to identify small molecule HDAC inhibitors - cell viability counter screen (AID 1259365)
# Summary of the method: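 Wild-type HCT-116 cells were seeded at 1,500 per well, incubated overnight at 37 C, then exposed to compounds in DMSO for 2hr. Viability was read by CellTiter-Glo luminescence after 30min at room temperature.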
# [14] = qHTS assay to identify small molecule antagonists of the sonic hedgehog signaling (Shh) pathway - cell viability counter screen (AID 1259367); also: nearly all actives have a fitted effect of over 55% in size; also: potency is read from the fitted curve at half-maximal effect
# Summary of the method: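 Using CellTiter-Fluor, viability of Gli1-Luc reporter 3T3 cells is read by fluorescence in the wells used for the Shh luciferase assay. Treatment lasts 23 hr with conditioned medium, then reagent 1 hr at 37C.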
# [15] = qHTS assay to identify small molecule agonists of the sonic hedgehog signaling (Shh) pathway (AID 1259368; calls by dose curve; also: nearly all actives have a fitted effect of over 15% in size; also: potency is read from the fitted curve at half-maximal effect)
# Summary of the method: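 3T3Gli1-Luc (NIH/3T3 clone, stable Gli1-Luc); 4 hr pre-incubation, then cpd in DMSO 24 hr, 37 C/5% CO2; luciferase reagent 30 min RT; luminescence.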
# [16] = qHTS assay to identify small molecule phospholipidosis (PLD) inducers (AID 1259344; active = well fitted curve in the direction sought with a large enough effect; an effect the other way counts as inactive or inconclusive)
# Summary of the method: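 Fluorescent phospholipid staining (LipidTOX Red) measured by automated microscopy in fixed HepG2 cells after 24 h treatment; nuclei counterstained with Hoechst 33342; amiodarone as reference inducer.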
# [17] = A CellTox Green Cytotoxicity Assay to monitor cytotoxicity in HepG2 cells - 8 hour (AID 1224890); also: nearly all actives have a fitted effect of over 45% in size
# Summary of the method: as §2
# [18] = qHTS assay to identify small molecule agonists of the sonic hedgehog signaling (Shh) pathway - cell viability counter screen (AID 1259366); also: nearly all actives have a fitted effect of over 50% in size; also: potency is read from the fitted curve at half-maximal effect
# Summary of the method: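 NIH/3T3-derived 3T3 Gli1-Luc cells (stable Gli1-responsive firefly luciferase reporter) were seeded, rested 4 hr at 37 C/5% CO2, then exposed to compounds in DMSO for 24 hr; viability was read by CellTiter-Fluor fluorescence in the same wells.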
# [19] = A CellTox Green Cytotoxicity Assay to monitor cytotoxicity in HepG2 cells - 32 hour (AID 1224883); also: nearly all actives have a fitted effect of over 50% in size; also: potency is read from the fitted curve at half-maximal effect
# Summary of the method: as §2
# [20] = biological target: Androgen receptor (Homo sapiens) (UniProt P10275); assay: qHTS assay to identify small molecule antagonists of the androgen receptor (AR) signaling pathway using the MDA cell line in the presence of 0.5 nM R1881 (AID 1259243); also: nearly all actives have a fitted effect of over 50% in size; also: potency is read from the fitted curve at half-maximal effect
# Summary of the method: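 Luciferase luminescence is the read-out: compounds are tested for suppressing 0.5 nM R1881-driven MMTV reporter activity in MDA-kb2 cells after 16 hr at 37C.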
# Chain of Androgen receptor (Homo sapiens) (P10275 whole entry, looked up): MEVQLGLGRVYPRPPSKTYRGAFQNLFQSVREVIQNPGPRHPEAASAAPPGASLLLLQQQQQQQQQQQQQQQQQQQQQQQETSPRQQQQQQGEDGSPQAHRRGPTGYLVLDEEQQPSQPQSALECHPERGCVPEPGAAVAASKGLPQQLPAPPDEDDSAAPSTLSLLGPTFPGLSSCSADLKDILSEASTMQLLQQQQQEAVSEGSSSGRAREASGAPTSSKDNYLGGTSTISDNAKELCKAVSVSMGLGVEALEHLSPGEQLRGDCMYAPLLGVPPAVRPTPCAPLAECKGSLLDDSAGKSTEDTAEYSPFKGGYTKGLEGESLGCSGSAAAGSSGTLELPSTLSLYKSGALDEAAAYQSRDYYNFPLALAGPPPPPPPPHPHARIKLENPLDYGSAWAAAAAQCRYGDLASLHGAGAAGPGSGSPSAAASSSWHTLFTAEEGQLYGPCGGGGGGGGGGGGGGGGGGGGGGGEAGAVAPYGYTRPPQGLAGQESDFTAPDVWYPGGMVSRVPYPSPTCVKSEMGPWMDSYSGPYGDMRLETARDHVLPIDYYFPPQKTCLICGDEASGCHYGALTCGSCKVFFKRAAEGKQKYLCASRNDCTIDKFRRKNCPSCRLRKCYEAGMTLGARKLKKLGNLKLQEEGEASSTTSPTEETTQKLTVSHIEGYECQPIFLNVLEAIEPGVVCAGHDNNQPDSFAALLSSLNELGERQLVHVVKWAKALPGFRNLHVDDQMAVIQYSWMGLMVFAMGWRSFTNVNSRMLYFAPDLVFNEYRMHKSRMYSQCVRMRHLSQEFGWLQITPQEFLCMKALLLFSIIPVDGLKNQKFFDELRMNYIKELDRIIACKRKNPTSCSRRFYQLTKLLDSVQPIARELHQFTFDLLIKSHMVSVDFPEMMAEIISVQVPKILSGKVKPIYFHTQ
# Chain of Estrogen receptor (Homo sapiens) (P03372 whole entry, looked up): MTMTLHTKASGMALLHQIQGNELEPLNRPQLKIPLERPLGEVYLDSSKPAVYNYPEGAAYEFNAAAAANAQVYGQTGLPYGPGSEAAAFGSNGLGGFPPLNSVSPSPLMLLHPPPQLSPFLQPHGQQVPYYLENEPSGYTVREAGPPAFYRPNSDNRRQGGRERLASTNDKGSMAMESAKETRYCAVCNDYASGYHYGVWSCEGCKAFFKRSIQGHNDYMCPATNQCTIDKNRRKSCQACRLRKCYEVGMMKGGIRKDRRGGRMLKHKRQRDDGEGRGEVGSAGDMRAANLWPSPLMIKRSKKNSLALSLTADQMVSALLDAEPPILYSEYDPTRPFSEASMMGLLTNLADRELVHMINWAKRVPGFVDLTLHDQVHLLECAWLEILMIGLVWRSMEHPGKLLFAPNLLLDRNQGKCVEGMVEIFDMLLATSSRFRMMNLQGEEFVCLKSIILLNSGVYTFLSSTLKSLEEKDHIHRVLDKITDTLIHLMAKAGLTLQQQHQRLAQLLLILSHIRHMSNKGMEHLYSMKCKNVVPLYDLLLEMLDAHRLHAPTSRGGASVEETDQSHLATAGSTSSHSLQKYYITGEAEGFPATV
Structure (SMILES),Potency [1],Potency [2],Potency [3],Potency [4],Potency [5],Potency [6],Potency [7],Potency [8],Potency [9],Potency [10],Potency [11],Potency [12],Potency [13],Potency [14],Potency [15],Potency [16],Potency [17],Potency [18],Potency [19],Potency [20]
O=C1c2ccccc2C(=O)N1SC1CCCCC1,12.3 µM (active) and 24.5 µM (active),inactive,inactive,38.9 µM (active),34.6 µM (active) and 34.7 µM (active),38.9 µM (active),43.6 µM (active),inactive,inactive,inactive,61.1 µM (active),inactive,inactive,inactive,inactive,–,–,–,–,–
CCCCCCCC/C=C\CCCCCCCCN,23.9 µM (active),inactive,23.9 µM (active),23.9 µM (active),21.3 µM (active),23.9 µM (active),23.9 µM (active),inactive,inactive,inactive,inactive,inactive,inactive,inactive,inactive,inactive,–,–,–,–
OC1CCC(C2CCCCC2)CC1 (stereo not drawn),inactive,inactive,inactive,inactive,inactive,inactive,inactive,inactive,inactive,inactive,inactive,inactive,inactive,inactive,inactive,–,inactive,inactive,–,–
CCO[C@@H]1O[C@H](C(COCc2ccccc2)OCc2ccccc2)[C@H](OCc2ccccc2)[C@H]1O (stereo partly drawn),inactive,inactive,inactive,–,–,–,inactive,–,inactive,inactive,–,inactive,inactive,inactive,inactive,inactive,inactive,inactive,inactive,–
O=S(=O)(O)c1ccc(N=Nc2c(O)ccc3ccccc23)cc1,inactive,inactive,inactive,–,–,–,inactive,–,54.5 µM (active),30.6 µM (active),–,0.686 µM (active),–,27.3 µM (active),inactive,–,inactive,27.3 µM (active),inactive,–
NC(=S)NC(N)=S,inactive,inactive,inactive,inactive,inactive,inactive,inactive,inactive,inactive,inactive,inactive,inactive,inactive,inactive,inactive,–,inactive,–,–,inactive
CC(=O)OCC=C(C)C,inactive,inactive,inactive,inactive,inactive,inactive,inactive,inactive,inactive,inactive,inactive,inactive,inactive,inactive,inactive,–,inactive,inactive,–,inactive
Cc1cccc(C)c1NC(=O)c1ccc(N)cc1,inactive,inactive,inactive,inactive,inactive,inactive,inactive,inactive,inactive,inactive,inactive,inactive,inactive,inactive,inactive,–,inactive,–,–,inactive
CNc1ccc([N+](=O)[O-])cc1,inactive,inactive,inactive,inactive,inactive,inactive,inactive,inactive,43.4 µM (active),–,inactive,inactive,inactive,inactive,inactive,–,inactive,19.4 µM (active),–,15.4 µM (active)
NC(=O)c1cccc([N+](=O)[O-])c1,inactive,inactive,inactive,inactive,inactive,inactive,inactive,inactive,inactive,inactive,inactive,inactive,inactive,inactive,inactive,–,inactive,inactive,–,inactive
CCCCC(CC)COC(=O)CCCCC(=O)OCc1ccccc1 (stereo not drawn),inactive,inactive,inactive,inactive,inactive,inactive,inactive,inactive,inactive,inactive,inactive,inactive,inactive,–,inactive,–,inactive,–,–,–
O=C(O)c1ccc2cc(C(=O)O)ccc2c1,inactive,inactive,inactive,inactive,inactive,inactive,inactive,inactive,inactive,inactive,inactive,–,inactive,inactive,inactive,–,inactive,–,–,–
CCC(COC(=O)CCS)(COC(=O)CCS)COC(=O)CCS,inactive,inactive,inactive,inactive,inactive,inactive,inactive,inactive,–,inactive,inactive,inactive,inactive,inactive,inactive,–,inactive,inactive,–,–
O=C1NC(=O)[C@@H]2CC=CC[C@H]12,inactive,inactive,inactive,inactive,inactive,inactive,inactive,inactive,inactive,inactive,–,inactive,inactive,inactive,inactive,–,inactive,inactive,–,–
CCCCCCC1CCCC(=O)O1 (stereo not drawn),inactive,inactive,–,inactive,inactive,inactive,inactive,inactive,inactive,inactive,–,inactive,inactive,inactive,inactive,–,inactive,inactive,inactive,–
Fc1ccc(C(c2ccc(F)cc2)N2CCNCC2)cc1,inactive,inactive,inactive,inactive,inactive,inactive,inactive,inactive,inactive,inactive,inactive,inactive,inactive,–,inactive,–,inactive,–,–,–

Structure (SMILES),Potency [1],Potency [2],Potency [3],Potency [4],Potency [5],Potency [6],Potency [7],Potency [8],Potency [9],Potency [10],Potency [11],Potency [12],Potency [13],Potency [14],Potency [15],Potency [16],Potency [17],Potency [18],Potency [19],Potency [20]
CCCC(=O)OCOC(=O)C1=C(C)NC(C)=C(C(=O)OC)C1c1cccc(Cl)c1Cl (stereo not drawn),inactive,inactive,inactive,inactive,inactive,inactive,inactive,10.7 µM (active),inactive,inactive,inactive,inactive,inactive,–,inactive,–,inactive,inactive,–,–
FC(F)(F)c1cccc(Cl)c1,inactive,inactive,inactive,inactive,inactive,inactive,inactive,inactive,inactive,inactive,inactive,inactive,inactive,inactive,inactive,–,inactive,inactive,–,inactive
Cc1ccc(C(=O)O)cc1,inactive,inactive,inactive,inactive,inactive,inactive,inactive,inactive,inactive,inactive,–,inactive,inactive,inactive,inactive,–,inactive,inactive,–,–
Nc1nc(-c2ccccc2)cs1,inactive,inactive,inactive,inactive,inactive,inactive,inactive,inactive,inactive,inactive,–,21.6 µM (active),inactive,inactive,inactive,–,inactive,inactive,–,–
CN1CCN(Cc2cc(-c3ccc4[nH]c(=O)oc4c3)co2)[C@@H](c2ccc(F)cc2)C1,inactive,inactive,–,–,26.5 µM (active),–,inactive,inactive,–,inactive,–,inactive,inactive,–,inactive,–,inactive,–,42 µM (active),–
CCCCOC(=O)CC,inactive,inactive,inactive,inactive,inactive,inactive,inactive,inactive,inactive,inactive,–,inactive,inactive,inactive,inactive,–,inactive,inactive,–,–
COc1ccc2c(c1)c(CC(=O)OC/C=C(\C)CC/C=C(\C)CCC=C(C)C)c(C)n2C(=O)c1ccc(Cl)cc1,inactive,inactive,–,inactive,inactive,–,inactive,inactive,inactive,inactive,inactive,inactive,inactive,inactive,inactive,–,inactive,inactive,inactive,–
C=CCCC(=O)/C=C/C1C(C)=CCCC1(C)C (stereo not drawn),24.5 µM (active),inactive,inactive,inactive,inactive,inactive,–,inactive,inactive,inactive,–,inactive,inactive,–,inactive,–,inactive,inactive,–,–
COc1ccc(-c2coc3cc(O)ccc3c2=O)cc1,inactive,inactive,inactive,inactive,inactive,inactive,–,inactive,inactive,inactive,inactive,1.54 µM (active),inactive,inactive,9.69 µM (active),–,inactive,–,–,–
OC1CCCc2ccccc21 (stereo not drawn),inactive,inactive,inactive,inactive,inactive,inactive,inactive,inactive,inactive,inactive,inactive,inactive,inactive,–,inactive,–,inactive,inactive,–,–
O=c1c(O)c(-c2ccc(O)cc2O)oc2cc(O)cc(O)c12,inactive,inactive,inactive,inactive,inactive,inactive,inactive,–,inactive,inactive,inactive,–,inactive,45.7 µM (active),inactive,–,inactive,inactive,–,–
OCC(F)(F)F,inactive,inactive,inactive,inactive,inactive,inactive,inactive,inactive,inactive,inactive,–,inactive,inactive,inactive,inactive,–,inactive,inactive,–,–
CN1CCN2c3ccccc3Cc3ccccc3C2C1 (stereo not drawn),inactive,inactive,inactive,inactive,inactive,inactive,inactive,inactive,inactive,inactive,inactive,inactive,inactive,–,inactive,inactive,inactive,–,–,–
CCO[Si](OCC)(OCC)OCC,inactive,inactive,inactive,inactive,inactive,inactive,inactive,inactive,inactive,inactive,inactive,inactive,inactive,inactive,inactive,–,inactive,inactive,–,–
COC(=O)c1ccccc1C,inactive,inactive,inactive,inactive,inactive,inactive,inactive,inactive,inactive,inactive,inactive,inactive,inactive,inactive,inactive,–,inactive,–,–,–
